Inconclusive results are not listed. Where a call stands in place of a potency, no number is given. Some compounds were tested as several samples or in several runs, with calls that do not always agree. Activity calls are given as the source filed them. Unless noted, calls follow the shape of the dose curve; as a rule, active = well fitted curve in the direction sought with a large enough effect in the repeat runs; inconclusive = weak or mixed curves; inactive = no such curve, though single readings can be large; an effect the other way counts as inactive or inconclusive.
Molecular target: Retinoic acid receptor RXR-alpha (Homo sapiens) (UniProt P19793)
Test: qHTS assay to identify small molecule agonists of the RXR signaling pathway (AID 1159527; calls by dose curve; also: nearly all actives have a fitted effect of over 35% in size)
Settings: HEK293T RXRa-UAS-bla, beta-lactamase ratio, 16 h; series mostly up to 76.8 µM
Procedure, shortened: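 Using 9-cis retinoic acid as the reference agonist, chemicals were tested in HEK 293T cells […] for 16 hr; substrate loading lasted 2 hr at room temperature.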
Potency is read from the fitted curve at half-maximal effect.

Chain of Retinoic acid receptor RXR-alpha (Homo sapiens) (P19793 whole entry, looked up): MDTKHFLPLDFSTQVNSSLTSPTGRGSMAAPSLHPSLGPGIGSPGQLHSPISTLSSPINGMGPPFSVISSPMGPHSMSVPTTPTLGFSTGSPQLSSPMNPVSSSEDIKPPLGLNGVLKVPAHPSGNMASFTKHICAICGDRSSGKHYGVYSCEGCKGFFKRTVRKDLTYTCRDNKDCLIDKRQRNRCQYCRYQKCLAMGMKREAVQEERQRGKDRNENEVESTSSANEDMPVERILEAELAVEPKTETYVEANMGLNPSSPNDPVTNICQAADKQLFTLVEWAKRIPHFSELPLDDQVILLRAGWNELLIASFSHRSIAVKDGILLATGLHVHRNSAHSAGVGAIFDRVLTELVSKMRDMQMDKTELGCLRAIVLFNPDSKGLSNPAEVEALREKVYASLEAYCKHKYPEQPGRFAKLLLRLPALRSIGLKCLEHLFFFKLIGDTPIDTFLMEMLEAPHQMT

SMILES	Potency
CC(C)(C)c1ccccc1O	inactive
C[C@]12CCC(=O)C(O)=C1CC[C@@H]1[C@@H]2CC[C@]2(C)C(=O)CC[C@@H]12	inactive
Nc1ccc(Cl)cc1N	inactive
Nn1cnnc1	inactive
c1ccc(N=Nc2ccccc2)cc1	inactive
O=C(CCl)c1ccccc1	inactive
N#Cc1cc(Br)c(O)c(Br)c1	inactive
CC(C)c1ccc(CO)cc1	inactive
Oc1cc(Cl)ccc1Oc1ccc(Cl)cc1Cl	inactive
CCCCN(CC)c1c([N+](=O)[O-])cc(C(F)(F)F)cc1[N+](=O)[O-]	inactive
Brc1ccc(Oc2cc(Br)c(Br)cc2Br)c(Br)c1	inactive
COP(=S)(OC)Oc1ccc([N+](=O)[O-])cc1	inactive
CN(C)c1ccc(C(=O)c2ccc(N(C)C)cc2)cc1	inactive
COc1ccc(C=O)cc1	inactive
c1ccc(NNc2ccccc2)cc1	inactive
NC(=S)Nc1ccccc1	inactive
C=CCc1ccc2c(c1)OCO2	inactive
CCCCC(CC)COC(=O)c1ccc(C(=O)OCC(CC)CCCC)c(C(=O)OCC(CC)CCCC)c1 (stereo not drawn)	inactive
CNC(=O)N(C)c1nnc(C(C)(C)C)s1	inactive

SMILES	Potency
Oc1ccc(-c2ccccc2)cc1	5.42 µM (active) and inactive
O=[N+]([O-])c1c(Cl)c(Cl)c(Cl)c(Cl)c1Cl	6.89 µM (active) and inactive
CC(C)(c1cc(Cl)c(O)c(Cl)c1)c1cc(Cl)c(O)c(Cl)c1	inactive
Nc1c(Cl)cc([N+](=O)[O-])cc1Cl	inactive
CN(C)C(=O)Nc1ccc(Cl)cc1	inactive
Cc1cc(C)cc(C)c1	inactive
CCN(N=O)C(N)=O	inactive
Cc1ccc2c(c1N)C(=O)c1ccccc1C2=O	inactive
CCN(CC)C(=O)SCc1ccc(Cl)cc1	inactive
Oc1cc(Cl)ccc1Cl	inactive
Nc1ccncc1	inactive
O=[N+]([O-])c1cccc2ccccc12	inactive
CC(C)NC(C)C	inactive
O=C(O)C(F)(F)C(F)(F)C(F)(F)C(F)(F)C(F)(F)C(F)(F)C(F)(F)F	inactive
S=C1NCCN1	inactive
CCN(CC)C(=O)/C(Cl)=C(\C)OP(=O)(OC)OC	inactive
C=CC(=O)OCCO	inactive
CCC(C)c1cc([N+](=O)[O-])cc([N+](=O)[O-])c1O (stereo not drawn)	inactive
C=C(C)C(=O)OCC1CO1 (stereo not drawn)	inactive

Test system: not listed separately
Test: qHTS assay to identify small molecule agonists of the RXR signaling pathway - cell viability counter screen (AID 1159529); also: nearly all actives have a fitted effect of over 50% in size
Settings: RXR-alpha-bla HEK293T viability, CellTiter-Glo, 16 h; series mostly up to 76.8 µM
Procedure, shortened: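 Compounds dissolved in DMSO were pinned onto HEK 293T cells carrying a beta-lactamase reporter under RXR-alpha control and incubated 16 hr. Cytotoxicity was then quantified by CellTiter-Glo luminescence.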

SMILES	Potency
Nc1ccc(Cl)cc1N	inactive
Oc1cc(Cl)ccc1Oc1ccc(Cl)cc1Cl	17.8 µM (active)
O=[N+]([O-])c1c(Cl)c(Cl)c(Cl)c(Cl)c1Cl	inactive
Oc1cc(Cl)ccc1Cl	inactive
Nc1ccncc1	inactive
S=C1NCCN1	inactive
C=C(C)C(=O)OCC1CO1 (stereo not drawn)	inactive

Test system: not listed separately
Test: qHTS assay to identify small molecule antagonists of the retinoid acid receptor (RAR) signaling pathway - cell viability counter screen (AID 1159551); also: nearly all actives have a fitted effect of over 35% in size
Settings: C3RL4 cells viability, ATP luminescence (CellTiter-Glo), 6 h; series mostly up to 92.4 µM
Procedure, shortened: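 Seed C3RL4 cells; next day add compound, then retinol to 1 uM final; incubate 6 h at 37 C; add CellTiter-Glo; read luminescence after 30 min at RT.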

SMILES	Potency
CC(C)(C)c1ccccc1O	inactive
C[C@]12CCC(=O)C(O)=C1CC[C@@H]1[C@@H]2CC[C@]2(C)C(=O)CC[C@@H]12	inactive
Nc1ccc(Cl)cc1N	inactive
Nn1cnnc1	inactive
c1ccc(N=Nc2ccccc2)cc1	inactive
O=C(CCl)c1ccccc1	inactive
N#Cc1cc(Br)c(O)c(Br)c1	inactive
CC(C)c1ccc(CO)cc1	inactive
Oc1cc(Cl)ccc1Oc1ccc(Cl)cc1Cl	31.4 µM (active)
CCCCN(CC)c1c([N+](=O)[O-])cc(C(F)(F)F)cc1[N+](=O)[O-]	inactive
Brc1ccc(Oc2cc(Br)c(Br)cc2Br)c(Br)c1	inactive
COP(=S)(OC)Oc1ccc([N+](=O)[O-])cc1	inactive
CN(C)c1ccc(C(=O)c2ccc(N(C)C)cc2)cc1	inactive
COc1ccc(C=O)cc1	inactive
c1ccc(NNc2ccccc2)cc1	inactive
NC(=S)Nc1ccccc1	inactive
C=CCc1ccc2c(c1)OCO2	inactive
CCCCC(CC)COC(=O)c1ccc(C(=O)OCC(CC)CCCC)c(C(=O)OCC(CC)CCCC)c1 (stereo not drawn)	inactive
CNC(=O)N(C)c1nnc(C(C)(C)C)s1	inactive

SMILES	Potency
Oc1ccc(-c2ccccc2)cc1	inactive
O=[N+]([O-])c1c(Cl)c(Cl)c(Cl)c(Cl)c1Cl	inactive
CC(C)(c1cc(Cl)c(O)c(Cl)c1)c1cc(Cl)c(O)c(Cl)c1	inactive
Nc1c(Cl)cc([N+](=O)[O-])cc1Cl	inactive
CN(C)C(=O)Nc1ccc(Cl)cc1	inactive
Cc1cc(C)cc(C)c1	inactive
CCN(N=O)C(N)=O	inactive
Cc1ccc2c(c1N)C(=O)c1ccccc1C2=O	inactive
CCN(CC)C(=O)SCc1ccc(Cl)cc1	inactive
Oc1cc(Cl)ccc1Cl	inactive
Nc1ccncc1	inactive
O=[N+]([O-])c1cccc2ccccc12	inactive
CC(C)NC(C)C	inactive
O=C(O)C(F)(F)C(F)(F)C(F)(F)C(F)(F)C(F)(F)C(F)(F)C(F)(F)F	inactive
S=C1NCCN1	inactive
CCN(CC)C(=O)/C(Cl)=C(\C)OP(=O)(OC)OC	inactive
C=CC(=O)OCCO	inactive
CCC(C)c1cc([N+](=O)[O-])cc([N+](=O)[O-])c1O (stereo not drawn)	inactive
C=C(C)C(=O)OCC1CO1 (stereo not drawn)	inactive
